High-throughput results as filed in PubChem.
D2 PAM-1 – Beta-Arrestin HTS for Positive Allosteric Modulators of the Human D2 Dopamine Receptor: Potentiators; 360,000 tested, 0.23% active; DiscoveRx D2 beta-arrestin cells, luminescence, 90 min; 100% = 57 uM dopamine signal; potentiation, % (no concentration beside the values); in the data active = potentiation above about 50%; inconclusive = mostly about 30% to 49%
Target sequence (P14416 whole entry, looked up): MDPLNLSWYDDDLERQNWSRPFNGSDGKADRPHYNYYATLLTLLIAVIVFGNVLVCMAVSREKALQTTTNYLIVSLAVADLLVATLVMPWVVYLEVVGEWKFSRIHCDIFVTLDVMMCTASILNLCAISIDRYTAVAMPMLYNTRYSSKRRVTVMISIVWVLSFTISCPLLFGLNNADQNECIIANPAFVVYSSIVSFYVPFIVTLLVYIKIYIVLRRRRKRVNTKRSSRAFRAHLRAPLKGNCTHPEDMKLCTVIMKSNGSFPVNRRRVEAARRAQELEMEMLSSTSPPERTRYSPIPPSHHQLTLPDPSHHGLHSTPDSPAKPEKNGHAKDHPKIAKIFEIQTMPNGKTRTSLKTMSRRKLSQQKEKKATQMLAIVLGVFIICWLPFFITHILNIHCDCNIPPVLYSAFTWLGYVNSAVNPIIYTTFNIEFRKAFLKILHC
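D2 cells co-treated with compound plus 50 nM dopamine (EC20) for 90 min at 37 deg C to detect potentiation. Beta-arrestin recruitment was read as enzyme-fragment luminescence after 1 h at ambient temperature. Full response was set by 57 uM dopamine.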
D2 antagonist – HTS Assay for Allosteric Antagonists of the Human D2 Dopamine Receptor: Primary Screen for Antagonists; D(2) dopamine receptor (Homo sapiens), P14416; inhibition, % at 10 µM; 340,000 tested, 2% active; HEK293 TREx D2 cells, calcium flux, dopamine EC80; in the data active = inhibition above about 30%; inactive = below that, where a call was filed
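Read-out: kinetic calcium fluorescence (1 cycle/s) in inducible HEK293 T-REx D2 cells after an EC80 dopamine addition that followed 180 s compound preincubation. Loss of the dopamine response indicates antagonism.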
D2 ag-1 – HTS Assay for Allosteric Agonists of the Human D2 Dopamine Receptor: Primary Screen for Agonists; D(2) dopamine receptor (Homo sapiens), P14416; HEK293 T-REx D2 cells, calcium flux agonist mode; activation, % at 2 µM; 340,000 tested, 0.53% active; AID 485358, 2010;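 active = activation over 3 SD above normal in the single-dose calcium agonist read, cut at about 30% in these data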
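Tetracycline-induced HEK293 Trex cells with D2 receptor force-coupled to calcium signaling, plated overnight at 30 C and loaded with no-wash calcium dye. Calcium flux read kinetically for 180 s after compound addition; responses flag agonists.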
D2 ag-2 – Beta-Arrestin HTS for Positive Allosteric Modulators of the Human D2 Dopamine Receptor: Agonists. DiscoveRx PathHunter D2 beta-arrestin, luminescence, 90 min; 100% = 57 uM dopamine signal. activation, % (concentration not given with the values). 360,000 tested, 0.084% active. AID 624465, 2012; in the data active = activation above about 40%; inconclusive = between about 15% and that limit
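Agonist mode: compounds alone added to overnight-plated D2 PathHunter cells for 90 min at 37 C, with 57 uM final dopamine (EC100) defining full response. Beta-arrestin recruitment detected by chemiluminescent reagent, read after 1 h at ambient temperature.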
D2 PAM-2 – HTS Assay for Positive Allosteric Modulators of the Human D2 Dopamine Receptor: Primary Screen for Potentiators | D(2) dopamine receptor (Homo sapiens), P14416 | HEK293 T-REx D2, calcium flux, EC20 dopamine potentiation | potentiation, % at 10 µM | 340,000 tested, 0.34% active | AID 485347, 2010;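 active = potentiation over 3 SD above the plate norm, cut at about 30% in these data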
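Cells plated with tetracycline inducer and held overnight at 30 C; calcium dye loaded 30–90 min at room temperature; baseline taken, compound added and read 180 s; EC20 dopamine then added and read 180 s.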
Numbers stand for hits; i = inactive; ? = inconclusive; nt = no result given. This is a sample that favours compounds with a hit; in the whole collection about 2.4% have one here.

SMILES	D2 PAM-1	D2 antagonist	D2 ag-1	D2 ag-2	D2 PAM-2
Cc1ccc(Cl)cc1NC(=O)N1CCC(CN2CCCCCC2)CC1	nt	nt	i	nt	i
Cc1ccc(C2CC(c3ccc(Br)cc3)=NN2C(=O)CSC2=NN3CCCC(=O)N=C3S2)cc1 (stereo not drawn)	i	i	i	i	33.0
O=C(CC1SC(N2CCCCC2)=NC1=O)Nc1cccc(C(F)(F)F)c1 (stereo not drawn)	i	78.8	i	i	i
CCOc1ccc(N2CC(O)(c3ccc(F)cc3)[N+]3=C2CCCC3)cc1 (stereo not drawn)	i	30.4	i	i	i
CCC1CC(=O)CCN1S(=O)(=O)c1ccc(C)cc1 (stereo not drawn)	nt	nt	nt	i	nt
COc1ccc(N(CC(=O)NCCSCc2ccc(C)cc2)S(=O)(=O)c2ccccc2)cc1	i	31	i	i	i
CC1(C)CC(=O)C2=C(C1)OC(N)=C(C#N)C21CCN(Cc2ccccc2)CC1	i	i	i	i	i
O=C(CCn1ccc2cc(S(=O)(=O)N3CCCC3)ccc21)NCc1cccc(Br)c1	nt	nt	i	nt	i
COc1cc(S(=O)(=O)N2CCC(c3nc4ccccc4s3)CC2)ccc1S(=O)(=O)N1CC(C)CC(C)C1 (stereo not drawn)	i	i	i	i	34
Cn1nnnc1SCC(=O)Nc1ccc(Br)cc1Cl	i	i	i	i	43.7
O=C(Nc1ccc(F)cc1F)c1noc2c1CCc1ccccc1-2	nt	nt	i	nt	i
CC(=O)N1C(C)(C)CC(=NOC(=O)c2ccc(C)cc2)CC1(C)C	67.3	i	i	?	i
CC1(C)C(=O)NCCN1C(=O)CCC(=O)O	i	i	i	i	33
CCOC(=O)N1CCN(C(=O)C2CCN(S(=O)(=O)c3c(C)cc(C)cc3C)CC2)CC1	i	nt	nt	i	nt
Cc1cc(-c2ccccc2)nc2cc(C(=O)NCc3ccco3)nn12	i	i	i	i	36
Cc1c(NC(=O)COc2cccc(F)c2)c(=O)n(-c2ccccc2)n1C	i	i	i	i	i
COc1ccc(COC(=O)c2ccc(Cl)c(S(=O)(=O)N3CC(C)OC(C)C3)c2)cc1 (stereo not drawn)	i	i	i	i	i
CC(C)c1ccccc1OCCCN1CCCC1	i	65	i	i	i
CN(C)CCCNc1oc(-c2ccccc2Cl)nc1S(=O)(=O)c1ccccc1	i	86.0	i	i	i
COc1ccc(OC)c(NC(=O)c2cccc(N3C(=O)C4C5C=CC(C6CC56)C4C3=O)c2)c1 (stereo not drawn)	i	i	i	i	40
Nc1cc(OCC(F)(F)F)cc([N+](=O)[O-])c1	i	i	i	i	i
CCOc1ccc(NC(=O)Cn2nc3c(cc2=O)CC(C)CC3)cc1 (stereo not drawn)	nt	nt	i	nt	i
O=C(N[C@H](C(=O)O)c1ccccc1)C1CCC(Cn2cnc3ccccc3c2=O)CC1 (stereo partly drawn)	i	i	i	i	i
CN(CCN1CCc2ccccc2C1)Cc1nc(Cc2ccccc2F)no1	i	41.0	i	i	i
COc1cccc(C(=O)NC2CCN(CC(=O)NCc3ccccc3F)CC2)c1	i	i	i	i	i
SMILES	D2 PAM-1	D2 antagonist	D2 ag-1	D2 ag-2	D2 PAM-2
COc1ccc(Cl)cc1NC(=O)CN(C)C(=O)CCNC(=O)c1ccccc1OC	i	30.6	i	i	i
Brc1ccccc1OCCCCCN1CCOCC1	i	36	i	i	i
CN(Cc1nc(-c2ccccc2)no1)C(=O)c1ccc2c(c1)OCO2	i	i	i	i	i
COCCN(CC(=O)Nc1cccc(C)c1C)C(=O)c1ccc2ccccc2n1	i	i	i	i	i
COc1ccc(NC(=O)C2CCN(c3cc(C)nc4c(-c5ccc(Cl)cc5)c(C)nn34)CC2)cc1	nt	nt	i	nt	i
CCCc1nc2c(=O)n(C)c(=O)nc-2n(C)n1	i	i	i	54.3	i
O=c1cc(-c2ccc(F)cc2)nc(SCc2nc(-c3ccc(Cl)cc3)no2)[nH]1	nt	nt	i	nt	i
